Results on 13 compounds are retold here after PubChem BioAssay (EPA / NIEHS).

Inconclusive results are not listed. Calls of active or inactive are those of the source. Rule for the calls, unless noted: active = hit-call score of the fitted dose curve at least 0.9, where 1 is the maximum; inconclusive = response in the unintended direction; inactive = score below 0.9.

Assay [1] is described as follows: Tanguay_ZF_120hpf_OTIC_legacy: (Legacy) Oregon State University Tanguay Lab 120 Hour Post-fertilization zebrafish Assay for Otic Vesicle Malformation (AID 2283639). Put shortly: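 Statically exposed wild-type 5D zebrafish embryos, kept sealed and dark at 28C through 120 hours post fertilization, were examined by brightfield microscopy for otic vesicle defects. Responses were recorded as present or absent and analysed relative to DMSO.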

The nature of assay [2]: Tanguay_ZF_120hpf_PE_legacy: (Legacy) Oregon State University Tanguay Lab 120 Hour Post-fertilization zebrafish Assay for Pericardial Edema (AID 2283640). Put shortly:
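Zebrafish larvae are exposed from early development to 120 hpf at 28C, with 0.64% DMSO final. Each surviving larva receives a yes/no pericardial edema call by brightfield imaging, analysed relative to the DMSO baseline.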

Assay [3] is described as follows: Tanguay_ZF_120hpf_BRAI_legacy: (Legacy) Oregon State University Tanguay Lab 120 Hour Post-fertilization zebrafish Assay for Brain Malformation (AID 2283641). The procedure, abridged:
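Static exposure of staged wild-type embryos until 120 hpf, kept at 28C with light excluded and final DMSO of 0.64% (vol/vol). Presence or absence of brain malformation was noted under brightfield; mortality precluded scoring.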

A short description of assay [4]: Tanguay_ZF_120hpf_SOMI_legacy: (Legacy) Oregon State University Tanguay Lab 120 Hour Post-fertilization zebrafish Assay for Somite Malformation (AID 2283647). The procedure, abridged:
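Somitogenesis defects are recorded as binary calls in whole larvae at 120 hpf after continuous static chemical exposure starting at 6 hpf in dechorionated 5D embryos. DMSO serves as negative control and baseline.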

Assay [5] can be described thus: Tanguay_ZF_120hpf_PFIN_legacy: (Legacy) Oregon State University Tanguay Lab 120 Hour Post-fertilization zebrafish Assay for Pectoral Fin Malformation (AID 2283648).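 Note: each larva judged yes or no for fin defect by brightfield with dead larvae skipped.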 Put shortly: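 Pectoral fin malformation was recorded as a binary endpoint at 120 hpf in wild-type Tropical 5D larvae, which had been dechorionated and exposed statically from 6 hpf at 28C in 0.64% DMSO. Dead embryos were excluded.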

Assay [6] is described as follows: Tanguay_ZF_120hpf_CFIN_legacy: (Legacy) Oregon State University Tanguay Lab 120 Hour Post-fertilization zebrafish Assay for Caudal Fin Malformation (AID 2283649). The procedure, abridged: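 Single dechorionated 5D wild-type embryos are dosed at 6 hpf (final DMSO 0.64%) and held statically at 28C. Caudal fin malformation is recorded as present or absent at 120 hpf under brightfield, excluding dead embryos.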

Assay [7] in a line: Tanguay_ZF_120hpf_PIG_legacy: (Legacy) Oregon State University Tanguay Lab 120 Hour Post-fertilization zebrafish Assay for Pigmentation Malformation (AID 2283650). The procedure, abridged: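 Pigment malformation recorded as a binary call at 120 hpf in zebrafish (Tropical 5D) exposed singly from 6 hpf after pronase dechorionation. Static, sealed, 28C exposure, 0.64% DMSO; mortality excludes scoring; positive-direction fit against DMSO.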

Assay [8] can be described thus: Tanguay_ZF_120hpf_CIRC_legacy: (Legacy) Oregon State University Tanguay Lab 120 Hour Post-fertilization zebrafish Assay for Circulatory Malformation (AID 2283651). Put shortly:
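Embryos are dechorionated at 4 hpf, plated one per well at 6 hpf, then held under static exposure at 28C until 120 hpf. Malformations are recorded as binary calls; mortality excludes other endpoints.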

A short description of assay [9]: Tanguay_ZF_120hpf_SWIM_legacy: (Legacy) Oregon State University Tanguay Lab 120 Hour Post-fertilization zebrafish Assay for Swim Bladder Malformation (AID 2283654).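 Note: swim bladder malformation in each larva scored yes or no under brightfield.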 The procedure, abridged:
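Scoring is binary for swim bladder defects at 120 hpf, by brightfield inspection of zebrafish larvae. Embryos were exposed singly from 6 hpf after pronase dechorionation, at 28C with 0.64% DMSO; mortality excluded scoring.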

A short description of assay [10]: Tanguay_ZF_120hpf_TRUN_legacy: (Legacy) Oregon State University Tanguay Lab 120 Hour Post-fertilization zebrafish Assay for Truncated Body (AID 2283655). The procedure, abridged: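 Single dechorionated zebrafish embryos received test chemical from 6 hpf in 0.64% DMSO, kept at 28C. At 120 hpf, brightfield inspection noted any truncated body.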
Assay [11] in a line: Tanguay_ZF_120hpf_NC_legacy: (Legacy) Oregon State University Tanguay Lab 120 Hour Post-fertilization zebrafish Assay for Notochord and Tail Malformation (AID 2283656). Put shortly:
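Binary scoring of notochord distortion by brightfield microscopy; embryos dying were not scored. Wild-type Tropical 5D embryos, chorion removed, exposed singly and statically from 6 to 120 hpf, 28C, sealed, 0.64% DMSO.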

A short description of assay [12]: Tanguay_ZF_120hpf_TR_legacy: (Legacy) Oregon State University Tanguay Lab 120 Hour Post-fertilization zebrafish Assay for Touch Response (AID 2283667). The procedure, abridged: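 Binary touch-response endpoint in larvae at 120 hpf after static waterborne exposure from embryo stage (28°C, 0.64% DMSO vehicle, 5 uM trimethyltin chloride as positive control); embryos dead at 24 or 120 hpf excluded; fitted as gain versus DMSO.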

Assay [13] can be described thus: Tanguay_ZF_120hpf_ActivityScore_legacy: (Legacy) Oregon State University Tanguay Lab 120 Hour Post-fertilization zebrafish Assay Score for Activity (AID 2283742). Put shortly:
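Binary scoring of mortality and morphology by brightfield at 24 and 120 hpf, summarised into one activity score from 18 components relative to DMSO. Wild-type Tropical 5D zebrafish, chorion removed at 4 hpf, static exposure 6–120 hpf, 28 °C.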

The subject of assay [14] is Thyroperoxidase (TPO), gene 54314. The assay is described as follows: CCTE_Simmons_AUR_rTPO: CCTE's Amplex UltraRed Assay for Thyroperoxidase (TPO) Inhibition, Simmons Lab (AID 2283662).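 For AC50: potency for loss of signal meaning inhibition of peroxidase activity.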 Put shortly: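 Cell-free peroxidase activity assay using rat thyroid gland microsomes with excess H2O2 (300 uM) and 25 uM Amplex UltraRed. Compounds tested from 5 nM to 87.5 uM; fluorescence measured after 30 min at 37C, analysed relative to DMSO baseline.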

Assay [15] in a line: CCTE_Simmons_CellTiterGLO_HEK293T: Viability Assessment in CCTE's Assays for Thyroperoxidase (TPO) Inhibition, Simmons Lab (AID 2283665).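 For AC50: cells exposed to compound for 24 h before readout; actives reduce ATP signal below DMSO vehicle meaning cytotoxicity.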 The procedure, abridged:
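Cells were seeded overnight, then exposed to an eight-point series up to 87.5 uM final for 24 hours. CellTiter-Glo reagent was added and luminescence read after 20 min, giving ATP-based viability versus DMSO.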

A short description of assay [16]: CEETOX_H295R_MTT_cell_viability: Viability Assessment in the CeeTox HT-H295R MTT Assay (AID 2283718; active = hit-call score of the fitted dose curve at least 0.9, where 1 is the maximum; inactive = score below 0.9;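 for AC50: curve fitted both ways so AC50 may mark viability loss or gain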). The procedure, abridged: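 MTT reduction (0.5 mg/ml, 4 h at 37 C; absorbance at 570 and 650 nm) gave viability as background-corrected percent change versus controls. H295R cells had 48 h forskolin (10 uM) prestimulation, then 48 h chemical exposure at 0.1% DMSO.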

Assay [17] can be described thus: STM_H9_OrnCyssISnorm_ratio: Stemina devTOX quickPredict H9 human embryonic stem cell (hESC)-based Assay for Ornithine (ORN):Cystine (CYSS) Ratio (AID 2283714). Put shortly: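 Ratio of internal-standard-normalized ornithine to cystine, measured by UPLC-HRMS in spent media from the last 24 h. H9 cells kept pluripotent, dosed 72 h with daily media and compound renewal; DMSO 0.1% serves as baseline.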

In the case of `Cc1ccc([N+](=O)[O-])cc1N`, the result in [1], in [2], in assay [3], in assay [4], in assay [5] and in assay [6] was inactive. Besides, the outcome in [7], in [8], in assay [9], in assay [10], in assay [11] and in [12] was inactive. Further, the outcome in [13] was inactive.

The AC50 is the concentration giving half of the maximal activity seen. As for `Nc1ccc(C(=O)O)cc1`, the outcome in assay [1], in assay [2], in assay [4], in [5], in assay [6] and in [7] was inactive. In addition, the call in assay [8], in assay [9], in assay [10], in assay [11], in [12] and in [13] was inactive. In addition, in assay [14], the half-maximal activity concentration (AC50) is 3.19 µM (active).

`CCCCCCCCCCCCc1ccc(O)cc1`: the figures for the AC50 in [14] and in assay [15] were 26.2 µM (active) and 11.4 µM (active), respectively.

As to `CCOC(=O)C1=NN(c2ccc(Cl)cc2Cl)C(C)(C(=O)OCC)C1` (stereo not given), the compound was classed as inactive in assay [16].

As for `CC(C)(c1ccccc1)c1ccc(Nc2ccc(C(C)(C)c3ccccc3)cc2)cc1`, the figures for the AC50 in [14] and in assay [16] were 33.8 µM (active) and 86 µM (active), respectively.

As for `O=C(OCc1ccccc1)c1ccc(O)cc1`, the concentration at half-maximal activity (AC50) in [16] is 10.6 µM (active).

On to `CCCCC/C=C\C/C=C\CCCCCCCC(=O)O`, for which the concentration at half-maximal activity (AC50) was 43.8 µM (active) in [14] and 86.4 µM (active) in assay [15].

On to `CC(CCC(=O)O)(c1ccc(O)cc1)c1ccc(O)cc1`, for which the AC50 in assay [14] is 18.3 µM (active). Moreover, the result in [17] was inactive.

With `CN(C)c1ccc2nc3ccc(=[N+](C)C)cc-3sc2c1`, the AC50 in assay [14] is 34 µM (active); in assay [15] it was 13.7 µM (active); in assay [17], 2.34 µM (active). The call in [16] was inactive.

Regarding `COc1ccc(C(=O)c2ccccc2)c(O)c1`, the compound was called inactive in [14], in assay [15], in assay [17] and in [16].

On to `CCCCCCCCCC[N+](C)(CCCCCCCCCC)CCC[Si](OC)(OC)OC`, for which the AC50 in [14] was 48.9 µM (active); in assay [15], 16 µM (active).

As to `COC(=O)c1ccccc1C`, the result in [14] and in assay [15] was inactive.

In the case of `CCCCCCCOC(=O)c1ccc(O)cc1`, the AC50 in [14] is 52.6 µM (active); in [15] it was 35.7 µM (active).
